Source: article PMC11062922 (Nature Chemical Biology, 2023)
Read-outs that look alike come from different tables or passages of the source.

Key:
AAK1 = test system: AAK1; design: species or system human, MV4-11 + K-562 + COLO205 + SK-N-BE2 + OVCAR-8; settings: read-out: apparent Kd, n = 1
Q6ZSR9 = Q6ZSR9 (human, UniProt Q6ZSR9); design: species or system MV4-11 + K-562 + COLO205 + SK-N-BE2 + OVCAR-8; settings: read-out: apparent Kd, n = 1
CLK1 = test system: CLK1; design: species or system human, MV4-11 + K-562 + COLO205 + SK-N-BE2 + OVCAR-8; settings: read-out: apparent Kd, compound concentrations: 100 nM and 1000 nM (sheet 'Samples'), n = 1
CLK4 = test system: CLK4; design: species or system human, MV4-11 + K-562 + COLO205 + SK-N-BE2 + OVCAR-8; settings: read-out: apparent Kd, compound concentrations: 100 nM and 1000 nM (sheet 'Samples'), n = 1
CSNK2A1;CSNK2A3 = test system: CSNK2A1;CSNK2A3; design: species or system human, MV4-11 + K-562 + COLO205 + SK-N-BE2 + OVCAR-8; settings: read-out: apparent Kd, compound concentrations: 100 nM and 1000 nM (sheet 'Samples'), n = 1
CSNK2A2 = test system: CSNK2A2; design: species or system human, MV4-11 + K-562 + COLO205 + SK-N-BE2 + OVCAR-8; settings: read-out: apparent Kd, compound concentrations: 100 nM and 1000 nM (sheet 'Samples'), n = 1
GAK = test system: GAK; design: species or system human, MV4-11 + K-562 + COLO205 + SK-N-BE2 + OVCAR-8; settings: read-out: apparent Kd, compound concentrations: 100 nM and 1000 nM (sheet 'Samples'), n = 1
ABL1 = test system: ABL1; design: species or system human, MV4-11 + K-562 + COLO205 + SK-N-BE2 + OVCAR-8; settings: read-out: apparent Kd, compound concentrations: 100 nM and 1000 nM (sheet 'Samples'), n = 1
ABL2 = test system: ABL2; design: species or system human, MV4-11 + K-562 + COLO205 + SK-N-BE2 + OVCAR-8; settings: read-out: apparent Kd, compound concentrations: 100 nM and 1000 nM (sheet 'Samples'), n = 1
BCR = test system: BCR; design: species or system human, MV4-11 + K-562 + COLO205 + SK-N-BE2 + OVCAR-8; settings: read-out: apparent Kd, compound concentrations: 100 nM and 1000 nM (sheet 'Samples'), n = 1
FYN = test system: FYN; design: species or system human, MV4-11 + K-562 + COLO205 + SK-N-BE2 + OVCAR-8; settings: read-out: apparent Kd; compound concentrations: 100 nM and 1000 nM (sheet 'Samples'), CATDS: 2.5035707525361502E-2; n = 1
HCK = test system: HCK; design: species or system human, MV4-11 + K-562 + COLO205 + SK-N-BE2 + OVCAR-8; settings: read-out: apparent Kd; compound concentrations: 100 nM and 1000 nM (sheet 'Samples'), CATDS: 2.2990890088698399E-2; n = 1
LCK = test system: LCK; design: species or system human, MV4-11 + K-562 + COLO205 + SK-N-BE2 + OVCAR-8; settings: read-out: apparent Kd; compound concentrations: 100 nM and 1000 nM (sheet 'Samples'), CATDS: 1.5741185519971699E-2; n = 1
PTK6 = test system: PTK6; design: species or system human, MV4-11 + K-562 + COLO205 + SK-N-BE2 + OVCAR-8; settings: read-out: apparent Kd; compound concentrations: 100 nM and 1000 nM (sheet 'Samples'), CATDS: 2.4564391165164502E-2; n = 1
RET = test system: RET; design: species or system human, MV4-11 + K-562 + COLO205 + SK-N-BE2 + OVCAR-8; settings: read-out: apparent Kd; compound concentrations: 100 nM and 1000 nM (sheet 'Samples'), CATDS: 4.4477848245190701E-2; n = 1
RIPK2 = test system: RIPK2; design: species or system human, MV4-11 + K-562 + COLO205 + SK-N-BE2 + OVCAR-8; settings: read-out: apparent Kd, compound concentrations: 100 nM and 1000 nM (sheet 'Samples'), n = 1
RIPK3 = test system: RIPK3; design: species or system human, MV4-11 + K-562 + COLO205 + SK-N-BE2 + OVCAR-8; settings: read-out: apparent Kd; compound concentrations: 100 nM and 1000 nM (sheet 'Samples'), CATDS: 1.48381507951055E-2; n = 1
YES1 = test system: YES1; design: species or system human, MV4-11 + K-562 + COLO205 + SK-N-BE2 + OVCAR-8; settings: read-out: apparent Kd; compound concentrations: 100 nM and 1000 nM (sheet 'Samples'), CATDS: 2.43288733372133E-2; n = 1
[1] = compound concentrations:100 nM and 1000 nM (sheet 'Samples')

Chain of Q6ZSR9 (Q6ZSR9 whole entry, looked up): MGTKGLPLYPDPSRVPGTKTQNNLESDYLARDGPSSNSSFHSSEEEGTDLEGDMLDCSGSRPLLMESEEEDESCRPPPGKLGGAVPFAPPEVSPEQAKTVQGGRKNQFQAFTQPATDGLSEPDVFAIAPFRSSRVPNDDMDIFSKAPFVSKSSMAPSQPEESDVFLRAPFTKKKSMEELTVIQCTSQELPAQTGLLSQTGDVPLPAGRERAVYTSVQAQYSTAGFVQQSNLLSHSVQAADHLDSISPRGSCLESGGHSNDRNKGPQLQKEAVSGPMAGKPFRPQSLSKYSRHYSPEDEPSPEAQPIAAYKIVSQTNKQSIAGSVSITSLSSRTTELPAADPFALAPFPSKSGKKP

## CC(C)c1cc(-c2ccc3c(N)n[nH]c3c2)nc(N)n1 [GSK2250882A]
AAK1; [1]
  potency estimated from few doses: 838 nM
Q6ZSR9; [1]
  potency estimated from few doses: 1370 nM

## O=C1N=C(NCc2ccccc2)S/C1=C\c1ccc2ncccc2c1 [RO4442080-000]
AAK1; compound concentrations: 100 nM and 1000 nM (sheet 'Samples'), CATDS: 8.89289230622759E-2
  potency estimated from few doses: 1380 nM
CLK1; CATDS: 0.13842928601840401
  potency estimated from few doses: 521 nM
CLK4; CATDS: 0.11834941417905
  potency estimated from few doses: 701 nM
CSNK2A1;CSNK2A3; CATDS: 0.15313565978355501
  potency estimated from few doses: 438 nM
CSNK2A2; CATDS: 0.175887275734743
  potency estimated from few doses: 351 nM
Q6ZSR9; compound concentrations: 100 nM and 1000 nM (sheet 'Samples'), CATDS: 0.110093670656788
  potency estimated from few doses: 815 nM

## NC1=NC(=O)/C(=C/c2ccc3ncccc3c2)S1 [RO4569139-000]
AAK1; compound concentrations: 100 nM and 1000 nM (sheet 'Samples'), CATDS: 6.8889261451454395E-2
  potency estimated from few doses: 1710 nM
CLK1; CATDS: 0.136614362929
  potency estimated from few doses: 259 nM
CLK4; CATDS: 7.4487877667225894E-2
  potency estimated from few doses: 1260 nM
CSNK2A1;CSNK2A3; CATDS: 0.13735026532766101
  potency estimated from few doses: 256 nM
CSNK2A2; CATDS: 0.14765038324125301
  potency estimated from few doses: 222 nM
Q6ZSR9; compound concentrations: 100 nM and 1000 nM (sheet 'Samples'), CATDS: 7.6885749429296102E-2
  potency estimated from few doses: 1130 nM

## Cl.O=C1N=C(NCc2ccccn2)S/C1=C\c1ccc2ncccc2c1 [RO4874953-001]
AAK1; compound concentrations: 100 nM and 1000 nM (sheet 'Samples'), CATDS: 0.10575738699934099
  potency estimated from few doses: 813 nM
CLK1; CATDS: 9.3934655889041305E-2
  potency estimated from few doses: 1020 nM
CLK4; CATDS: 0.12673851417901799
  potency estimated from few doses: 598 nM
CSNK2A1;CSNK2A3; CATDS: 0.103683643435769
  potency estimated from few doses: 843 nM
CSNK2A2; CATDS: 0.101925374884365
  potency estimated from few doses: 870 nM
GAK; CATDS: 8.1785679571560799E-2
  potency estimated from few doses: 1370 nM
Q6ZSR9; compound concentrations: 100 nM and 1000 nM (sheet 'Samples'), CATDS: 8.7999658255021304E-2
  potency estimated from few doses: 1160 nM

## O=C1N=C(NCc2ccccc2Cl)S/C1=C\c1ccc2ncccc2c1 [RO4506917-000]
AAK1; compound concentrations: 100 nM and 1000 nM (sheet 'Samples'), CATDS: 0.11408276718016799
  potency estimated from few doses: 696 nM
CLK1; CATDS: 0.13615422717459799
  potency estimated from few doses: 443 nM
CLK4; CATDS: 0.16237253930463899
  potency estimated from few doses: 307 nM
CSNK2A1;CSNK2A3; CATDS: 0.21358904197946299
  potency estimated from few doses: 190 nM
CSNK2A2; CATDS: 0.17001055355195799
  potency estimated from few doses: 281 nM
Q6ZSR9; compound concentrations: 100 nM and 1000 nM (sheet 'Samples'), CATDS: 9.7347252089560202E-2
  potency estimated from few doses: 1190 nM

## COc1cccc(-n2ncc3c(N/N=C/c4ccc(C(=O)NCCN(C)C)cc4)ncnc32)c1.Cl [GW784307A]
ABL1; CATDS: 7.2174093506066003E-2
  potency estimated from few doses: 114 nM
ABL2; CATDS: 3.8634429049696897E-2
  potency estimated from few doses: 479 nM
BCR; CATDS: 0.110130424240114
  potency estimated from few doses: 53.4 nM
CLK1; CATDS: 2.9878019560437799E-2
  potency estimated from few doses: 1060 nM
CLK4; CATDS: 3.0333782570854902E-2
  potency estimated from few doses: 1010 nM
CSNK2A1;CSNK2A3; CATDS: 5.2102189470279198E-2
  potency estimated from few doses: 227 nM
CSNK2A2; CATDS: 8.6711561514054597E-2
  potency estimated from few doses: 80.9 nM
GAK; CATDS: 2.92049494926887E-2
  potency estimated from few doses: 1160 nM

## Cc1ccc(O)cc1Nc1ccnc2cc(-c3ccc(CN4CCCCC4)o3)ccc12 [GW557777X]
ABL1; CATDS: 4.3692235612931E-2
  potency estimated from few doses: 8.34 nM
ABL2; CATDS: 6.7746368355333403E-2
  potency estimated from few doses: 2.92 nM
BCR; CATDS: 0.10189444124387
  potency estimated from few doses: 1.17 nM
FYN
  potency estimated from few doses: 44.5 nM
GAK; CATDS: 5.9852273314458602E-2
  potency estimated from few doses: 3.88 nM
HCK
  potency estimated from few doses: 60.9 nM
LCK
  potency estimated from few doses: 353 nM
PTK6
  potency estimated from few doses: 47.6 nM
RET
  potency estimated from few doses: 7.97 nM
RIPK2; CATDS: 5.5536056615070897E-2
  potency estimated from few doses: 4.62 nM
RIPK3
  potency estimated from few doses: 508 nM
YES1
  potency estimated from few doses: 49.3 nM

## CNC1=NC(=O)/C(=C/c2ccc3ncccc3c2)S1 [RO4595949-000]
AAK1; compound concentrations: 100 nM and 1000 nM (sheet 'Samples'), CATDS: 6.4601129134093493E-2
  potency estimated from few doses: 737 nM
CLK1; CATDS: 0.21110804330204799
  potency estimated from few doses: 68.5 nM
CLK4; CATDS: 7.8220573800827503E-2
  potency estimated from few doses: 429 nM
CSNK2A1;CSNK2A3; CATDS: 0.13596728585800399
  potency estimated from few doses: 136 nM
CSNK2A2; CATDS: 0.13149975380310699
  potency estimated from few doses: 144 nM
Q6ZSR9; compound concentrations: 100 nM and 1000 nM (sheet 'Samples'), CATDS: 0.14278895493122401
  potency estimated from few doses: 125 nM

## NC(=O)c1cccc(Nc2nccc(Nc3cccc4[nH]ncc34)n2)c1 [GW782612X]
ABL1; CATDS: 3.3551530123454902E-2
  potency estimated from few doses: 1900 nM
ABL2; CATDS: 4.6849720703519497E-2
  potency estimated from few doses: 629 nM
BCR; CATDS: 5.7731069178064698E-2
  potency estimated from few doses: 381 nM
CLK1; CATDS: 3.6631639688053302E-2
  potency estimated from few doses: 1340 nM
CLK4; CATDS: 4.0513674478844103E-2
  potency estimated from few doses: 951 nM
CSNK2A2; CATDS: 3.4795292983427199E-2
  potency estimated from few doses: 1630 nM
GAK; CATDS: 4.0699733875589103E-2
  potency estimated from few doses: 937 nM
RIPK2; CATDS: 7.1079405795032996E-2
  potency estimated from few doses: 247 nM

## O=C1N=C(NCCc2ccccc2F)S/C1=C\c1ccc2ncccc2c1 [RO4498483-000]
AAK1; compound concentrations: 100 nM and 1000 nM (sheet 'Samples'), CATDS: 8.5407630700809506E-2
  potency estimated from few doses: 957 nM
CLK1; CATDS: 0.138137656029612
  potency estimated from few doses: 347 nM
CLK4; CATDS: 9.8466136533641502E-2
  potency estimated from few doses: 675 nM
CSNK2A1;CSNK2A3; CATDS: 0.15223513812582401
  potency estimated from few doses: 295 nM
CSNK2A2; CATDS: 0.14884656797599799
  potency estimated from few doses: 306 nM
Q6ZSR9; compound concentrations: 100 nM and 1000 nM (sheet 'Samples'), CATDS: 8.1205084555915505E-2
  potency estimated from few doses: 1100 nM
